Test results: ChEMBL document CHEMBL4513216, “Probing the Open Global Health Chemical Diversity Library for Multistage-Active Starting Points for Next-Generation Antimalarials” (ACS Infect Dis, 2020)
The whole screen tested about 69,000 compounds, of which about 8,600 (12%) showed an effect of 50% or more. This excerpt belongs to a sample that is enriched for strong results.

Test system: Plasmodium berghei
Assay: Screen against P. berghei liver stage (PbLuc), transformed with Luciferase, at 10uM
Type: functional, HepG2
Conditions: tested at 10 uM

| Compound | INHIBITION |
| --- | --- |
| CC(C)(O)CCc1cccc(C(=O)NCCC2=CSC3=NCCCN23)c1 | 31.2% |
| COCCN1C[C@@H]2[C@@H](OC)CCN(C(=O)c3cccc(OC)c3)[C@@H]2C1 | 11.6% |
| CCNc1cc2c(nn1)CCN(C(=O)c1ccoc1)C2 | 39.2% |
| CCC(=O)N1CCN(C(=O)Nc2cccc(F)c2)[C@H]2CS(=O)(=O)C[C@H]21 | 61.9% |
| Cc1ccccc1N1CCCN(C(=O)CCCn2ccnc2C)CC1 | 75.4% |
| c1csc(CN2CCCn3cnc(COCC4CC4)c3C2)c1 | -1.55% |
| Cc1cc(N2CCN(C(=O)[C@@H]3C[C@H]4C=C[C@@H]3C4)CC2)nc2ccccc12 | -13.2% |
| CC(=O)NC1CCN(c2cc(-c3ccccc3)nc3c(C)c(C)nn23)C1 (stereo not given) | -3.58% |
| CCc1nc(C2CCCN2Cc2cc(=O)n(C)c(=O)n2C)no1 (stereo not given) | -27.9% |
| Cc1ccc(NC(=O)N2C[C@@H]3CC[C@H]2CN(Cc2cscn2)C3)cc1 | -28.6% |
| CC(NCCCc1cnn(C)c1)c1ccc(Cl)s1 (stereo not given) | 51.7% |
| CC1CCc2nn(CCNC(=O)C3CCCC3)c(=O)cc2C1 (stereo not given) | -28.1% |
| Cc1ccc(CN2CC[C@@H](NS(C)(=O)=O)[C@@H]2Cc2ccncc2)o1 | -7.94% |
| CCc1nnc(NC(=O)CCN2CC=C(c3cnn(C)c3)CC2)s1 | 60.2% |
| CN(CCc1ccccn1)C(=O)C(c1cccnc1)N1CCOCC1 (stereo not given) | -29.2% |
| CCN(CC)C(=O)CSc1ncc[nH]1 | 44.2% |
| O=C(c1ccoc1)N1CC[C@H]2C[C@@H](c3nnc(C4CC4)o3)O[C@@H]2C1 | 35.8% |
| COCC(=O)N1CCC(c2nc3ccc(-c4ccccc4)cn3n2)CC1 | -28.2% |
| COc1cccc(Nc2nc(-c3ccncc3)nc3c2CNCC3)c1 | 51.7% |
| CC(=O)Nc1cccc(CNC(=O)N(C)Cc2ccccc2)c1 | -25% |
| CNC(=O)[C@@H]1COC[C@H]2CN(C(=O)c3ccc(C)c(F)c3)C[C@H]21 | 31.9% |
| c1cncc(CN2CCc3c(nnn3CC3CC3)C2COCC2CC2)c1 (stereo not given) | 27.4% |

| Compound | INHIBITION |
| --- | --- |
| Cc1ccc(C2CN(c3nnc(C(F)F)s3)CCO2)c(C)c1 (stereo not given) | 57.4% |
| Cc1ccccc1C1(C(=O)NCCN2CCOCC2)CCOCC1 | -33.5% |
| Cc1ccc(-c2nc(CNC3CCc4ncnn4C3)no2)cc1 (stereo not given) | 0.411% |
| Cc1nn(C)c(C)c1NC(=O)CN1CCOC(Cn2cccn2)C1 (stereo not given) | 47.1% |
| CCCOc1ccc2ccccc2c1CN1CC[C@@]2(O)CCNC[C@H]2C1 | 5.41% |
| CC(C)(C)n1nnnc1CN(Cc1ccccc1)Cc1ccccc1Cl | 91.6% |
| COc1ccc(CN(C)[C@@H]2COC[C@H]2c2ccc(F)cc2)cc1 | 34.3% |
| Cc1ccc(C(NC(=O)C2CCC(O)CC2)c2cccnc2)cc1C (stereo not given) | 7.84% |
| Cc1cccc(OCC(=O)N(Cc2ccncc2)C2CC2)c1 | 31.3% |
| Cc1ccc(-n2c(SCC(=O)O)nnc2-c2cccc(C)c2)cc1 | 7.52% |
| O=C(c1cncnc1)N1CCCC(c2nccs2)C1 (stereo not given) | 13.54% |
| FC1(F)CCN(Cc2ccncc2)CC12CCN(c1cccnc1)C2 (stereo not given) | 91.9% |
| COCCC1(CO)CCCN(C(=O)c2cc(=O)[nH]c(=O)[nH]2)C1 (stereo not given) | 0.33% |
| Cc1cccc2c1nc1n2[C@@H](CNC(=O)Cc2ccccc2)COC1 | -33.8% |
| COc1ccc(Cn2cc(C(=O)N(C)Cc3cnccn3)nn2)cc1 | 21.5% |
| CN1CCN(C[C@H]2OC[C@@H]3CCN(Cc4ccsc4)C[C@@H]32)CC1 | 22.4% |
| O=C(NC1CCCCC1)C1CCCN(C(=O)Nc2ccccn2)C1 (stereo not given) | 66.1% |
| O=C(Cc1cccs1)N1CC[C@H]2[C@@H]1CCC(=O)N2c1cccnc1 | 30.7% |
| COc1cc(-n2cccc2)c(Cl)cc1C(N)=O | -90.8% |
| CCC(CC)C(O)CNC(=O)Nc1cc(C)nn1C (stereo not given) | 11.6% |
| CC(C)C(=O)NCc1ccnc(Oc2ccc(F)cc2)c1 | 32.5% |
| CCNC(=O)CN(CC)C(=O)c1cc(-c2cccc(Cl)c2)no1 | 21.5% |

| Compound | INHIBITION |
| --- | --- |
| COc1ccccc1N1CCCC(NC(=O)Nc2cccnc2)C1 (stereo not given) | 10.7% |
| O=C(c1cscn1)N1CCO[C@H]2[C@@H](Oc3ccccn3)CC[C@@H]21 | 63.8% |
| O=C(C1CCOCC1)N1CCCC1c1cncc(CN2CCCC2)n1 (stereo not given) | 41.5% |
| Cc1ccccc1NC(=O)Nc1c[nH]c(=O)[nH]c1=O | 35.7% |
| Cc1nn(-c2ccccc2)cc1C(=O)N1CCCC1c1cnn(C)c1 (stereo not given) | 43.3% |
| c1cnc(N2CCC3(COCCN(CC4CC4)C3)C2)nc1 (stereo not given) | 46.1% |
| O=C(NCc1cccs1)[C@H]1CC[C@@H]2[C@@H](CCN2Cc2ccoc2)O1 | -5.31% |
| CN(Cc1cn2c(n1)CN(CC1CC1)CC2)Cc1ccco1 | 8.53% |
| CCNc1cc2c(nn1)CCN(C(=O)c1ccnc(N(C)C)c1)C2 | 4.59% |
| CCOc1cc(NC(=O)C2CC(=O)N(c3cccc(OC)c3)C2)ncn1 (stereo not given) | 45.7% |
| O=C(COCc1nc(-c2ccncc2)no1)N1CCCCC1 | -19.7% |
| COCCN(Cc1ccoc1)C(=O)c1ccc(Cl)s1 | 25.1% |
| CNC(=O)C1CN(c2cc(C)ncn2)CCN1Cc1ccccc1 (stereo not given) | -42% |
| Cn1cc2c(n1)C(CNC1CCOCC1)OCC2 (stereo not given) | 4.02% |
| Cc1csc(N2CCCN(C(=O)Cn3cncn3)CC2)n1 | -52.5% |
| CC(C)c1nsc(N2CCOCC2)n1 | 7.3% |
| Cc1nn(C)c(N2CCOCC2)c1CNCc1ccoc1C | -29.8% |
| CCC(Nc1ccc(Oc2ccc(C#N)cc2OC)cc1)C(N)=O (stereo not given) | 73.1% |
| CC(c1ccncn1)N(C)Cc1cc(O)c2cc(F)ccc2n1 (stereo not given) | 28.3% |
| CC(=O)N(C)C1CCCc2nc(C)sc21 (stereo not given) | 3.03% |
| CC(C)n1nccc1CN1Cc2nccn2CC1c1ccccc1 (stereo not given) | 7.39% |
| O=C(c1cnccn1)N1C[C@@H](OCc2ccncc2)[C@@H]2OCCC[C@@H]21 | 33% |

| Compound | INHIBITION |
| --- | --- |
| c1cc(CNCc2cccc3c2OCCCO3)cc(Cn2cncn2)c1 | 53.1% |
| CN1CCCCC12CCN(C(=O)c1cccn1C)CC2 | 50.7% |
| CN(C)c1nc2c(c(=O)[nH]1)CCN(C(=O)c1ccc(=O)[nH]c1)C2 | 4.1% |
| Cc1cnc(CN2CCC(N(C)Cc3nnc(C)n3C)C2)cn1 (stereo not given) | 62.3% |
| CCNc1ncc(C(=O)N2CCc3c(nc(C)nc3N(C)C)C2)cn1 | 36.7% |
| O=C(CCc1ccccc1)NCC(O)c1c(F)cccc1F (stereo not given) | 45.7% |
| CC[C@@H](C)[C@@H](N)C(=O)Nc1cccc(-c2cnc(N)nc2)c1 | 17.4% |
| O=C(NC1CCC1)[C@H]1C[C@@H]2[C@@H](C1)OCCN2CC1CC1 | 36.4% |
| Cc1ccccc1CN(CCN(C)C)Cc1ccccc1C(=O)O | 2.18% |
| CCC(CO)N(Cc1ccsc1)Cc1cccc(O)c1 (stereo not given) | -60.8% |
| Cc1nc(CN2C[C@@H]3CN(c4ncccn4)C[C@@H]3C2=O)cs1 | -12.1% |
| NC(=O)C1CCCN(c2ccc(CNC(=O)c3cnsn3)cc2)C1 (stereo not given) | 60.5% |
| CNc1nc(C(=O)N2CCCn3nc(C(=O)N4CCCC4)cc3C2)cs1 | 26.5% |
| CCc1nc(CS(=O)(=O)Cc2noc(C3CC3)n2)cs1 | 34% |
| Cc1cnn(CCNCc2nnc(C3CC3)o2)c1 | 21.2% |
| Fc1cnc(N2CCO[C@H]3[C@H](OCC4CCOCC4)CC[C@@H]32)nc1 | 38.5% |
| CC1=C(c2ccc(F)cc2)S(=O)(=O)N=C1N1CCc2ccccc21 | 0.29% |
| c1cnc(N2C[C@H]3CCN(Cc4ccncc4)C[C@H]3C2)nc1 | 58.4% |
| COc1cc(CNc2nc3c(c(=O)[nH]2)CCNC3)cc(OC)c1OC | 57.8% |
| COC(=O)C1=C(C)N=C2SCC(=O)N2C1c1cn(C)nc1C (stereo not given) | 12.6% |
| COCCS(=O)(=O)NC(C)c1ccc(-n2nc(C)cc2C)cc1 (stereo not given) | 69.7% |
| Cc1nn(C)c2c(=O)n(C(C)C)c(NCC3CCCO3)nc12 (stereo not given) | 3.58% |

| Compound | INHIBITION |
| --- | --- |
| CNC(=O)c1cn[nH]c1C1CCN(Cc2sccc2C)C1 (stereo not given) | -14.1% |
| COc1ccc(Cl)cc1C(=O)NC(CC(=O)O)c1cccs1 (stereo not given) | 29.7% |
| Cn1ccnc1C(=O)N1CCC2(CCN2Cc2ccc(F)cc2)C1 (stereo not given) | 25.8% |
| O=C(c1cnccn1)N1CCC(F)(F)C2(CCN(c3ccccn3)C2)C1 (stereo not given) | 12.1% |
| Cc1csc(C(Cc2ccsc2)NC(=O)CN(C)Cc2cccnc2)n1 (stereo not given) | 42.6% |
| c1cc(CN2CCC(c3ccnc4nccn34)C2)ccn1 (stereo not given) | 35.7% |
| CN(C)CCO[C@H]1CN(C(=O)c2ccc[nH]2)[C@@H]2COC[C@H]12 | 7.65% |
| Nc1nccnc1CC1CCCN(Cc2cccc3[nH]ccc23)C1 (stereo not given) | -1.16% |
| O=C(CNc1cc(-c2ccccc2)nc2ccnn12)NC1CC1 | -35% |
| Cc1noc(C)c1CN1C[C@@H](NS(=O)(=O)N(C)C)[C@H](C(C)C)C1 | 24.3% |
| Cc1nc(-c2ccc(CNS(=O)(=O)N(C)C)cc2)ccc1C(N)=O | -4.87% |
| CN(CC(=O)N1CCCCC1Cn1cccn1)Cc1ccccc1 (stereo not given) | 23.5% |
| Cn1ccnc1CN1CCC2(CC1)CN(c1ccccn1)CCO2 | 91.9% |
| COc1cccc(C2CC(=O)Nc3nc(N4CCOCC4)sc32)c1OC (stereo not given) | 13.4% |
| N#CCCN(CCN1CCOCC1)Cc1ccc(F)c(Br)c1 | 20.4% |
| CN(CC(=O)N(C)C(c1ccc(Cl)cc1)c1cccnc1)C1CC1 (stereo not given) | 3.19% |
| COc1cccc(C(=O)C2CCCN(c3nccc(N)n3)C2)c1 (stereo not given) | 43% |
| Cc1nc(-c2ccc(Cl)s2)sc1C(=O)NCCCC(N)=O | -102.2% |
| Cc1cnc(C)c(-c2cc(O)c3c(c2)CN(c2ncccn2)CCO3)n1 | 53% |
| Cc1ccccc1OCCCNC(=O)C1(C)CC(=O)N2C=CC=CC2=N1 (stereo not given) | 9.63% |
| O=C1Nc2ccccc2CC12CCCN2Cc1ccc(F)cc1 (stereo not given) | -38.7% |
| Cn1cc(C2CCCN2C(=O)CCCc2ccccn2)cn1 (stereo not given) | 62.6% |
